Source: PubChem
Most compounds without a hit are left out; they make up all but 4.1% or so of the library.
ssDAF-12 act = S. stercoralis DAF-12 activation, primary screen; HEK293 ssDAF-12/GRIP1 lit1-tk-luc reporter, luminescence; % of 3 µM dafachronic acid response; activation, % at 6.8 µM; 1% of 370,000 active; AID 652126;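 active = activation above the mean over all tested compounds plus 3 SD, cut at about 0.9% in these data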;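 also: 0% = DMSO-only wells and 100% = 3 µM delta7-dafachronic acid wells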
hcDAF-12 act = activators of H. contortus DAF-12 nuclear receptor. HEK293 hcDAF-12 lit1-tk-luc reporter, luminescence; 0% DMSO, 100% Δ7-dafachronic acid. 1.4% of 370,000 active. AID 652067. activation, % at 6.8 µM;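 active = activation above the mean of all tested compounds plus 3 SD, cut at about 5.5% in these data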;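 also: 100% = response to 3 µM Δ7-dafachronic acid high control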
DAX1 inh-1 = inhibits human nuclear receptor DAX1. P51843. HEK293 Gal4-DAX1 luciferase reporter, luminescence. inhibition, % at 6.75 µM. 0.99% of 340,000 active. AID 504766;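 active = inhibition above the mean over all tested compounds plus 3 SD, cut at about 4.2% in these data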;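 also: 0% = DAX1-transfected cells with DMSO and 100% = empty-vector control cells with DMSO; inhibition shows as a rise in luminescence from relieved DAX1 repression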
Target sequence (P51843 207-470 limits assumed): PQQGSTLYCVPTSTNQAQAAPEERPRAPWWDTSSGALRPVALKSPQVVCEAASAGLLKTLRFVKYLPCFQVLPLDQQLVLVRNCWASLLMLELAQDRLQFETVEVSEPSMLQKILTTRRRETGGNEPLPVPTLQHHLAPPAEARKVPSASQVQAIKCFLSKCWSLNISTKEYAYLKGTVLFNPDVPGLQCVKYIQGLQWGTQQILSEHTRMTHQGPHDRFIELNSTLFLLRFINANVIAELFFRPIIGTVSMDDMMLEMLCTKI
hgDAF-12 ag = hgDAF-12 agonism, primary luciferase screen; HEK293 GAL4-hgDAF12 UAS-luciferase reporter, agonist luminescence; normalized to butyrate control; activation, % at 6.8 µM; 1.8% of 370,000 active;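 active = activation above a cutoff set at the mean of all screened compounds plus 3 SD, cut at about 10% in these data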;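 also: 0% = DMSO wells and 100% = sodium butyrate wells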
DAX1 inh-2 = inhibitors of DAX1 repression of SF-1 activated StAR promoter. HEK293T StAR-luciferase reporter, SF-1/DAX-1 repression relief. inhibition, % at 6.8 µM. 1.1% of 370,000 active. AID 652010;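 active = inhibition above the mean over all tested compounds plus 3 SD, cut at about 3.6% in these data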;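 also: 0% = DAX-1 cells with DMSO and 100% = cells lacking DAX-1 with DMSO; higher inhibition means more luminescence from relief of DAX-1 repression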
The depositor's hits bear a star; / = no result shown.

SMILES	ssDAF-12 act	hcDAF-12 act	DAX1 inh-1	hgDAF-12 ag	DAX1 inh-2
Cc1ccc(/C=N/N2CCN(c3ccccn3)CC2)o1	0	-1	4.7*	3	1
COC(=O)/C=C1\Nc2ccc(Cl)cc2C(=O)NC1=O	-1	1	/	-2	0
CC(=O)CC[C@H]1CC[C@]2(CCCN(C(=O)c3ccc4ccccc4n3)C2)O1	-1	0	/	1	0
C/C(CC(=O)Nc1ccc(C)c(Cl)c1)=N\NC(=O)Cc1ccccc1	-1	-2	-1	1	0
COc1ccc2ccccc2c1CN1CCN(C)CC1	0	-1	4.7*	-2	0
CCOC(=O)[C@]12CCCC3=C1N(CCC3)C(=O)[C@@H](CC(=O)N1CCCC1)C2	-1	-2	/	-3	0
Cc1ccc([N+](=O)[O-])c2c1C(N1CC(C)OC(C)C1)C(C)(C)O2 (stereo unspecified)	15*	-2	3	-2	0
COC(=O)[C@]12CCCCC=C1N(CCC1=CCCCC1)C(=O)[C@H](CC(=O)NCCc1ccccc1OC)C2	-2	-2	/	-1	-1
CCCC(=O)Nc1ccc(-c2cnc(-c3ccc(NC(=O)CCC)cc3)nc2)cc1	-1	0	1	4	0
Cc1ccc(-c2nnc(-c3ccccc3)o2)cc1	0	4	1	12*	3
CC(=O)Nc1cc2c(cc1Cl)-c1ccccc1C2O (stereo unspecified)	0	5.9*	2	3	-1
CCOc1ccc2nc(-c3ccccc3)[nH]c2c1	0	5	-2	12*	0
COC(=O)[C@]12C[C@H](CC(=O)N3CCN(C(=O)C4CC4)CC3)C(=O)N(Cc3cccc4ccccc34)C1=C[C@H](C1CCCC1)O[C@@H]2C	-2	-4	/	-3	0
Nc1nc(-c2ccc(F)cc2)cs1	-1	2	1	2	1
COc1ccccc1C(=O)COC(=O)CSC(C)C(=O)Nc1cc(C)on1 (stereo unspecified)	-1	0	-1	1	-1
C#CCNC(=O)C[C@H]1C[C@@]2(C(=O)OC)C(=C[C@H](C3CCCC3)O[C@@H]2C)N(Cc2ccc(Cl)cc2Cl)C1=O	-1	-3	/	-1	-1
CSc1ccc(-c2nnn(Cc3ccccn3)n2)cc1	0	0	1	12*	2
COc1ccc(CC2C(=O)NC(C)C(=O)N(C)C3Cc4ccc(cc4)Oc4cc(ccc4O)CC(C(=O)NC(C)C(=O)NC(C)C(=O)N2C)N(C)C3=O)cc1 (stereo unspecified)	-3	-7	-7	-16	-16
CC(C)N(Cc1ccccc1)C(=O)CN1C(=O)NC2(CCCC2)C1=O	-1	-1	-1	-2	4.1*
O=C(Nc1ccc(N2CCCC2)cc1)c1cccc(Cl)c1	0	6.0*	2	12*	3
CCCCc1nc2cc(C(=O)N3CCC(OC)CC3)ccc2o1	-1	3	2	3	1
CCN(CC)c1ccc(C=NNC(=O)Cc2cc(=O)[nH][nH]2)c(O)c1	-2	1	/	0	0
O=C(O)C1CCCCC1C(=O)N1CCCC1 (stereo unspecified)	1.5*	0	0	2	1
Clc1ccc(-c2csc(N3CCOCC3)n2)cc1	-1	1	1	10	2
Cn1cc(CCNC(=O)CCc2nnc(CCCCc3ccccc3)o2)cn1	-2	-2	-1	12*	0
SMILES	ssDAF-12 act	hcDAF-12 act	DAX1 inh-1	hgDAF-12 ag	DAX1 inh-2
c1cnc2ccc3ncccc3c2c1	-1	2	5.0*	5	1
Cc1cccc(CNC(=S)OC2CCC23CCC(c2ccccc2)CC3)c1 (stereo unspecified)	-1	4	/	3	-1
Cc1ccc(C)c(NC(=O)CNC(=O)N2CC(=O)Nc3ccccc32)c1	-1	-1	0	1	0
CCSc1nnc(NC(=O)/C=C/c2ccco2)s1	-2	6.0*	3	9	0
Cc1cccc(Nc2n[nH]c(=S)s2)c1C	-1	2	0	0	0
O=C(O)c1ccc(-c2nnc(-c3ccccc3)o2)cc1	1.0*	5	2	8	1
CCCCCCOc1ccc(/C(N)=N/O)cc1	-1	4	3	11*	-1
Oc1ccccc1C1=Nc2nc3ccccc3n2C(c2ccccc2)C1 (stereo unspecified)	1	4	1	13*	2
O=C(c1ccccc1F)N1CCN(c2ccc([N+](=O)[O-])c(N3CCOCC3)c2)CC1	-1	0	5.8*	3	-1
CCOC(=O)c1sc2nc3c(cc2c1N)C(=O)CC(C)(C)C3	-1	-2	4.4*	1	1
CC(C)(C)NC(=O)c1ccccc1-c1nc2ccccc2s1	1.6*	1	0	0	-1
O=C(NCCc1ccc(Cl)cc1)c1ccc2nc[nH]c2c1	-2	-1	2	3	0
Cc1ccc(CNC(=O)NCc2ccccc2)cc1	-1	0	1	1	0
Cc1ccc(NC(=O)c2ccc(Cl)c(S(=O)(=O)NCc3ccco3)c2)c(O)c1	1	5	2	4	3.9*
NS(=O)(=O)c1ccc(NC(=O)Nc2ccc(Cl)cc2)cc1	-2	1	0	12*	-1
O=C(O)CCC(=O)Nc1nc2nccc(-c3ccccc3)n2n1	-1	1	4.8*	0	0
CC(Sc1nnc(COc2ccccc2)n1Cc1ccccc1)C(=O)O (stereo unspecified)	0.9*	0	1	0	1
CN1CCN(c2ccc(NC(=O)c3ccccc3Br)cc2)CC1	-1	4	2	6	1
COc1ccccc1N1CCN(Cc2c[nH]c3ccccc23)CC1	0	2	/	1	-1
CN(c1ccccc1)S(=O)(=O)c1ccc(C(=O)NCc2ccccc2CN2CCCC2)cc1	-1	-2	-1	-2	4.3*
O=C(COc1cccc(Cl)c1)N/N=C\c1cc2ccccc2nc1Cl	-1	2	1	-3	0
COc1ccc(C)cc1NC(=O)C1CC1c1ccccc1 (stereo unspecified)	-2	-1	4	5	0
CCCC1CCC2(CC1)CCC2OC(=S)Nc1ccccc1 (stereo unspecified)	-1	-2	/	1	/
CCOC(=O)Cn1cc(CN2C(C(=O)OC)CN(Cc3ccc(F)cc3)CCS2(=O)=O)nn1 (stereo unspecified)	-2	0	/	0	0
Cc1ccc(/C=C2\C(=O)Nc3ccccc32)o1	0	5	1	2	0
